Measurements from PubChem BioAssay AID1159580 (chemical genetic matrix, 2015).
“And” between values parts separate entries of the source, which are not always exact repeats. Equal values may be shown once. Screen size: about 5,500 compounds; about 2,000 (36%) were called active. Not shown: some 18% with an inconclusive outcome. Cut-off read from the data, not from the text of the source: active = normalized growth mostly below about 0.91 (no sharp cut-off); inconclusive = no clear call, values can overlap the other calls; inactive = mostly above about 0.92. The list shows a part of the results.

Assay: chemical genetic growth profiling, strain panel (AID 1159580);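 note: tested at 20 µM; growth read once vehicle control cultures reached saturation at 30 °C; 1 = growth at the plate median or of vehicle wells; lower values mean less growth of the strain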
Details: S. cerevisiae deletion strains, growth OD

Measured: normalized growth

COc1ccc(-c2cc(=O)c3cc(OC)ccc3o2)cc1
active: locus YAL030W, strain snc1, stronger effect = lower value 0.928 | locus YBR009C, strain hhf1, stronger effect = lower value 0.902 | locus YCL011C, strain gbp2, stronger effect = lower value 0.887 | locus YDR392W, strain spt3, stronger effect = lower value 0.571 | locus YEL037C, strain rad23, stronger effect = lower value 0.921 | locus YER155C, strain BEM2 (second series), stronger effect = lower value 0.771 | locus YGL253W, strain hxk2, stronger effect = lower value 0.894 | locus YHR142W, strain chs7, stronger effect = lower value 0.84 | locus YJL164C, strain tpk1, stronger effect = lower value 0.912 | locus YLL026W, stronger effect = lower value 0.926 | locus YLR320W, strain mms22, stronger effect = lower value 0.869 | locus YNL071W, strain lat1, stronger effect = lower value 0.831 | locus YOR270C, strain vph1, stronger effect = lower value 0.676 | locus YOR290C, strain snf2, stronger effect = lower value 0.849
inactive: locus YAL013W, strain DEP1, stronger effect = lower value 0.982 | locus YAL021C, strain ccr4, stronger effect = lower value 0.964 | locus YAL026C, strain drs2, stronger effect = lower value 0.922 | locus YBL061C, strain skt5, stronger effect = lower value 0.937 | locus YBR021W, strain FUR4, stronger effect = lower value 0.908 | locus YBR023C, strain chs3, stronger effect = lower value 0.916 | locus YBR171W, strain sec66, stronger effect = lower value 0.95 | locus YBR229C, strain ROT2, stronger effect = lower value 0.999 | locus YBR231C, strain swc5, stronger effect = lower value 0.939 | locus YBR279W, strain paf1, stronger effect = lower value 0.944 | locus YCL016C, strain dcc1, stronger effect = lower value 0.944 | locus YCL029C, strain bik1, stronger effect = lower value 0.987 | locus YCL061C, strain MRC1, stronger effect = lower value 0.96 | locus YCL069W, strain vba3, stronger effect = lower value 0.945 | locus YCR088W, strain abp1, stronger effect = lower value 0.94 | locus YDL005C, strain med2, stronger effect = lower value 0.949 | locus YDL035C, strain GPR1, stronger effect = lower value 0.977 | locus YDL040C, strain nat1, stronger effect = lower value 0.95 | locus YDL074C, strain BRE1, stronger effect = lower value 0.918 | locus YDL101C, strain DUN1, stronger effect = lower value 0.983 | locus YDL134C, strain PPH21, stronger effect = lower value 1.04 | locus YDL185W, strain tfp1, stronger effect = lower value 0.946 | locus YDL192W, strain arf1, stronger effect = lower value 0.978 | locus YDR001C, strain nth1, stronger effect = lower value 0.942 | locus YDR069C, strain doa4, stronger effect = lower value 0.948 | locus YDR101C, strain arx1, stronger effect = lower value 0.946 | locus YDR137W, strain rgp1, stronger effect = lower value 0.883 | locus YDR150W, strain NUM1, stronger effect = lower value 0.983 | locus YDR159W, strain sac3, stronger effect = lower value 0.925 | locus YDR162C, strain NBP2, stronger effect = lower value 1.01 | locus YDR195W, strain ref2 1.04 | locus YDR297W, strain sur2, stronger effect = lower value 0.955 | locus YDR318W, strain mcm21, stronger effect = lower value 1.02 | locus YDR334W, strain swr1, stronger effect = lower value 0.931 | locus YDR335W, strain msn5, stronger effect = lower value 0.962 | locus YDR388W, stronger effect = lower value 1 | locus YDR502C, strain sam2, stronger effect = lower value 0.968 | locus YEL003W, strain gim4, stronger effect = lower value 0.956 | locus YEL061C, strain CIN8 (second series), stronger effect = lower value 0.93 | locus YEL061C, strain CIN8, stronger effect = lower value 1.01 | locus YER015W, strain faa2, stronger effect = lower value 0.969 | locus YER016W, strain bim1, stronger effect = lower value 0.954 | locus YER110C, stronger effect = lower value 0.974 | locus YER111C, strain swi4, stronger effect = lower value 0.943 | locus YER155C, strain BEM2, stronger effect = lower value 0.985 | locus YER167W, strain BCK2, stronger effect = lower value 0.997 | locus YFR010W, strain ubp6, stronger effect = lower value 0.906 | locus YGL078C, strain dbp3, stronger effect = lower value 0.995 | locus YGL086W, strain mad1, stronger effect = lower value 0.938 | locus YGL167C, strain pmr1, stronger effect = lower value 0.924 | locus YGL173C, strain kem1, stronger effect = lower value 0.947 | locus YGL227W, strain vid30, stronger effect = lower value 0.947 | locus YGL240W, strain doc1, stronger effect = lower value 0.892 | locus YGL248W, strain PDE1, stronger effect = lower value 1.01 | locus YGR078C, strain PAC10, stronger effect = lower value 0.988 | locus YGR135W, strain pre9, stronger effect = lower value 1.01 | locus YGR229C, strain SMI1, stronger effect = lower value 0.961 | locus YGR252W, strain gcn5, stronger effect = lower value 1.04 | locus YHR013C, strain ard1, stronger effect = lower value 0.972 | locus YHR027C, strain rpn1, stronger effect = lower value 0.949 | locus YHR030C, strain SLT2, stronger effect = lower value 0.998 and 0.956 | locus YHR079C, strain IRE1 (second series), stronger effect = lower value 0.997 | locus YHR079C, strain IRE1, stronger effect = lower value 0.928 | locus YHR094C, strain hxt1, stronger effect = lower value 1.01 | locus YHR129C, strain ARP1, stronger effect = lower value 0.985 | locus YHR200W, strain rpn10, stronger effect = lower value 0.985 | locus YIL066C, strain RNR3, stronger effect = lower value 0.999 | locus YIL073C, strain SPO22, stronger effect = lower value 0.973 | locus YIL125W, strain kgd1, stronger effect = lower value 0.99 | locus YIR030C, strain dcg1, stronger effect = lower value 1.01 | locus YJL092W, strain hpr5, stronger effect = lower value 0.948 | locus YJL095W, strain BCK1 (second series), stronger effect = lower value 0.95 | locus YJL095W, strain BCK1, stronger effect = lower value 0.96 and 0.964 | locus YJL115W, strain asf1, stronger effect = lower value 0.936 | locus YJL129C, strain trk1, stronger effect = lower value 0.937 | locus YJL134W, strain LCB3, stronger effect = lower value 0.996 | locus YJL154C, strain vps35, stronger effect = lower value 0.942 | locus YJL166W, strain qcr8, stronger effect = lower value 0.913 | locus YJL168C, strain set2, stronger effect = lower value 1 | locus YJL187C, strain SWE1 (second series), stronger effect = lower value 0.972 | locus YJL187C, strain SWE1, stronger effect = lower value 0.948 | locus YJR043C, strain POL32, stronger effect = lower value 0.966 | locus YJR066W, strain TOR1, stronger effect = lower value 0.893 | locus YKL009W, strain mrt4, stronger effect = lower value 0.925 | locus YKL068W, stronger effect = lower value 1 | locus YKL085W, strain MDH1 (second series), stronger effect = lower value 0.997 | locus YKL085W, strain MDH1, stronger effect = lower value 0.997 | locus YKL160W, strain elf1, stronger effect = lower value 0.939 | locus YKL190W, strain CNB1, stronger effect = lower value 1 | locus YKR001C, strain vps1, stronger effect = lower value 0.93 | locus YKR026C, strain gcn3, stronger effect = lower value 0.942 | locus YKR091W, strain srl3, stronger effect = lower value 0.96 | locus YLL001W, strain dnm1, stronger effect = lower value 0.931 | locus YLL041C, strain sdh2, stronger effect = lower value 0.96 | locus YLR027C, strain aat2, stronger effect = lower value 0.925 | locus YLR039C, strain RIC1, stronger effect = lower value 1.01 | locus YLR058C, strain SHM2, stronger effect = lower value 0.99 | locus YLR102C, strain apc9, stronger effect = lower value 0.975 | locus YLR113W, strain HOG1, stronger effect = lower value 0.981 | locus YLR221C, strain rsa3, stronger effect = lower value 0.947 | locus YLR258W, strain gsy2, stronger effect = lower value 0.934 | locus YLR262C, strain YPT6 (second series), stronger effect = lower value 0.902 | locus YLR262C, strain YPT6, stronger effect = lower value 1.06 | locus YLR268W, strain sec22, stronger effect = lower value 0.965 | locus YLR330W, strain CHS5, stronger effect = lower value 0.925 | locus YLR342W, strain FKS1 (second series), stronger effect = lower value 0.975 | locus YLR342W, strain FKS1, stronger effect = lower value 0.94 | locus YLR357W, strain rsc2, stronger effect = lower value 0.88 | locus YLR370C, strain arc18, stronger effect = lower value 0.941 | locus YLR371W, strain rom2, stronger effect = lower value 0.965 | locus YLR384C, strain iki3, stronger effect = lower value 0.944 | locus YLR418C, strain cdc73, stronger effect = lower value 0.943 | locus YML016C, strain PPZ1, stronger effect = lower value 0.991 | locus YML032C, strain rad52, stronger effect = lower value 0.997 | locus YML120C, strain ndi1, stronger effect = lower value 0.946 | locus YML124C, strain tub3, stronger effect = lower value 1.01 | locus YMR058W, strain fet3, stronger effect = lower value 0.928 | locus YMR078C, strain ctf18, stronger effect = lower value 0.982 | locus YMR125W, strain sto1, stronger effect = lower value 0.927 | locus YMR129W, stronger effect = lower value 0.949 | locus YMR205C, strain PFK2, stronger effect = lower value 0.898 | locus YMR223W, strain ubp8, stronger effect = lower value 1.02 | locus YMR231W, strain pep5, stronger effect = lower value 0.974 | locus YMR307W, strain GAS1, stronger effect = lower value 1.06 | locus YNL067W, strain RPL9B, stronger effect = lower value 0.99 | locus YNL183C, strain NPR1, stronger effect = lower value 0.885 | locus YNL209W, strain ssb2, stronger effect = lower value 0.956 | locus YNL233W, strain BNI4, stronger effect = lower value 0.914 | locus YNL248C, strain rpa49, stronger effect = lower value 0.95 | locus YNL250W, strain rad50, stronger effect = lower value 0.957 | locus YNL271C, strain bni1, stronger effect = lower value 1.02 | locus YNL298W, strain CLA4, stronger effect = lower value 0.995 | locus YNL307C, strain MCK1, stronger effect = lower value 0.987 | locus YNL322C, strain KRE1 (second series), stronger effect = lower value 0.948 | locus YNL322C, strain KRE1, stronger effect = lower value 1 | locus YNR049C, strain mso1, stronger effect = lower value 0.937 | locus YNR052C, strain pop2, stronger effect = lower value 1.02 | locus YOL012C, strain htz1 1.07 | locus YOL147C, strain pex11, stronger effect = lower value 0.997 | locus YOR001W, strain rrp6, stronger effect = lower value 0.95 | locus YOR061W, strain CKA2, stronger effect = lower value 1.01 | locus YOR069W, strain VPS5, stronger effect = lower value 0.99 | locus YOR070C, strain gyp1, stronger effect = lower value 0.941 | locus YOR080W, strain dia2, stronger effect = lower value 0.961 | locus YOR083W, strain WHI5, stronger effect = lower value 0.954 | locus YOR106W, strain vam3, stronger effect = lower value 0.905 | locus YOR136W, strain idh2, stronger effect = lower value 0.988 | locus YOR144C, strain elg1, stronger effect = lower value 0.997 | locus YOR184W, strain ser1, stronger effect = lower value 0.979 | locus YOR231W, strain MKK1, stronger effect = lower value 0.952 | locus YOR265W, strain rbl2, stronger effect = lower value 0.949 | locus YOR316C, strain cot1, stronger effect = lower value 0.996 | locus YPL051W, strain arl3, stronger effect = lower value 0.945 | locus YPL055C, strain LGE1, stronger effect = lower value 0.934 | locus YPL078C, strain atp4, stronger effect = lower value 0.922 | locus YPL106C, strain sse1, stronger effect = lower value 0.873 | locus YPL240C, strain hsp82, stronger effect = lower value 0.972 | locus YPL241C, strain CIN2, stronger effect = lower value 0.997 | locus YPL256C, strain CLN2, stronger effect = lower value 0.962 | locus YPR119W, strain clb2, stronger effect = lower value 1 | locus YPR141C, strain kar3, stronger effect = lower value 1.02 | locus YPR163C, strain tif3, stronger effect = lower value 1 | locus YPR167C, strain met16, stronger effect = lower value 1.02 | strain wtn01, stronger effect = lower value 0.944
